For 10 compounds, residual activity results are on record in ChEMBL document CHEMBL2218924, “A broad activity screen in support of a chemogenomic map for kinase signalling research and drug discovery” (Biochem J, 2013).

For experiment [1], the target named is T1, Serine/threonine-protein kinase haspin (Homo sapiens) (UniProt Q8TF76).
T1 sequence (whole entry): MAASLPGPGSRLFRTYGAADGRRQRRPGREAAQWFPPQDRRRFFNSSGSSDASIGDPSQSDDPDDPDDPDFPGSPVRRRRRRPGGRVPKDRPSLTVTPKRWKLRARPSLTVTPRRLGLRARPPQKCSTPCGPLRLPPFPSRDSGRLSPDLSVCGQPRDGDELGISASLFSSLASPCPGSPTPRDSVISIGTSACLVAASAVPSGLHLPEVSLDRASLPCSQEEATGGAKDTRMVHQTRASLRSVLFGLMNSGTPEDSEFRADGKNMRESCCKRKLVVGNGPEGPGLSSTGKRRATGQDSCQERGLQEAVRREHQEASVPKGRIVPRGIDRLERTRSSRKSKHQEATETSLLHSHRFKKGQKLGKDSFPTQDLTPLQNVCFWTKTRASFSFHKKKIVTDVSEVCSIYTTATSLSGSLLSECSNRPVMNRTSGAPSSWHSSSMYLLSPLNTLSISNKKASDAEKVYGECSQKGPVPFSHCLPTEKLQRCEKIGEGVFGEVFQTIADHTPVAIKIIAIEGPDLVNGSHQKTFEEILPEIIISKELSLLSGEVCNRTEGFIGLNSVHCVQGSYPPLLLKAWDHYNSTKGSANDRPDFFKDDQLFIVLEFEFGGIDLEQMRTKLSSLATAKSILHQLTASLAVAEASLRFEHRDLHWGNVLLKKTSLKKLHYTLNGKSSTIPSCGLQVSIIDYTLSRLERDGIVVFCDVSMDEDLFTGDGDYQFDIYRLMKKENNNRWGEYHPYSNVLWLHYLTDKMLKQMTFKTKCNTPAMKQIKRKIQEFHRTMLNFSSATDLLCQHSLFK
As to conditions: at 1 µM; call rule not given here.

Experiment [2] deals with T1, Serine/threonine-protein kinase haspin (Homo sapiens). As to conditions: at 10 µM.
Experiment [3] concerns the target Tyrosine-protein kinase HCK (Homo sapiens) (UniProt P08631). Particulars: at 1 µM.
The target is the same in experiment [4]. Particulars: at 10 µM.
Experiment [5] has as its target Insulin-like growth factor 1 receptor (Homo sapiens) (UniProt P08069). As to conditions: at 10 µM.
Experiment [6] has as its target Protein kinase C eta type (Homo sapiens) (UniProt P24723). As to conditions: at 1 µM.
Experiment [7] shares this target. As to conditions: at 10 µM.
In experiment [8] the target is T2, Serine/threonine-protein kinase D1 (Homo sapiens) (UniProt Q15139).
T2 sequence (whole entry): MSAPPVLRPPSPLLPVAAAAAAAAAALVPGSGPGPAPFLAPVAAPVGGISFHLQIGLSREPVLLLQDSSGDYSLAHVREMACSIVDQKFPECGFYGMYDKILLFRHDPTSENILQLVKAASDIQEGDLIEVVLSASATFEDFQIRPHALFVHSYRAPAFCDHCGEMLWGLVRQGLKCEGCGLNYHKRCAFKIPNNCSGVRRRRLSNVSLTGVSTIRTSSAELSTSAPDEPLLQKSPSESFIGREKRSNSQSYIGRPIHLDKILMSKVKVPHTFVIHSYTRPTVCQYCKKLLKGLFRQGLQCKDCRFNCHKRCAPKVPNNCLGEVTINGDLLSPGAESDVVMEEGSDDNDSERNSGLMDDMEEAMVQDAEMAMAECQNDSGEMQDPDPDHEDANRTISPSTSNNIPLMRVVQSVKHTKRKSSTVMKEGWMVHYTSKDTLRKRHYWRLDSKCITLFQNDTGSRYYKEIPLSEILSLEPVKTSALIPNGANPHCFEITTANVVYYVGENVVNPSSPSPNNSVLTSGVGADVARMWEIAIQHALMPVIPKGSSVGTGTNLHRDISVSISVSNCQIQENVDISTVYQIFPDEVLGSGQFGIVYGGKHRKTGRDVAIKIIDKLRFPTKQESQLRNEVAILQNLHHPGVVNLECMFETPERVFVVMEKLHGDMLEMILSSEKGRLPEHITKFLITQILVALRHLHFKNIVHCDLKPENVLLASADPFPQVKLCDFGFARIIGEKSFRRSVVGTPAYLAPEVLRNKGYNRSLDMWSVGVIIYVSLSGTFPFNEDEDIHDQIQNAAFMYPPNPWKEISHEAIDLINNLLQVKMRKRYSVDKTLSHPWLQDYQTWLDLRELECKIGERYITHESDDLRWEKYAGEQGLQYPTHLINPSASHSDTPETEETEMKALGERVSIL
As to conditions: at 1 µM.

The target of experiment [9] is T2, Serine/threonine-protein kinase D1 (Homo sapiens). As to conditions: at 10 µM.
For experiment [10], the target named is T3, Serine/threonine-protein kinase D2 (Homo sapiens) (UniProt Q9BZL6).
T3 sequence (whole entry): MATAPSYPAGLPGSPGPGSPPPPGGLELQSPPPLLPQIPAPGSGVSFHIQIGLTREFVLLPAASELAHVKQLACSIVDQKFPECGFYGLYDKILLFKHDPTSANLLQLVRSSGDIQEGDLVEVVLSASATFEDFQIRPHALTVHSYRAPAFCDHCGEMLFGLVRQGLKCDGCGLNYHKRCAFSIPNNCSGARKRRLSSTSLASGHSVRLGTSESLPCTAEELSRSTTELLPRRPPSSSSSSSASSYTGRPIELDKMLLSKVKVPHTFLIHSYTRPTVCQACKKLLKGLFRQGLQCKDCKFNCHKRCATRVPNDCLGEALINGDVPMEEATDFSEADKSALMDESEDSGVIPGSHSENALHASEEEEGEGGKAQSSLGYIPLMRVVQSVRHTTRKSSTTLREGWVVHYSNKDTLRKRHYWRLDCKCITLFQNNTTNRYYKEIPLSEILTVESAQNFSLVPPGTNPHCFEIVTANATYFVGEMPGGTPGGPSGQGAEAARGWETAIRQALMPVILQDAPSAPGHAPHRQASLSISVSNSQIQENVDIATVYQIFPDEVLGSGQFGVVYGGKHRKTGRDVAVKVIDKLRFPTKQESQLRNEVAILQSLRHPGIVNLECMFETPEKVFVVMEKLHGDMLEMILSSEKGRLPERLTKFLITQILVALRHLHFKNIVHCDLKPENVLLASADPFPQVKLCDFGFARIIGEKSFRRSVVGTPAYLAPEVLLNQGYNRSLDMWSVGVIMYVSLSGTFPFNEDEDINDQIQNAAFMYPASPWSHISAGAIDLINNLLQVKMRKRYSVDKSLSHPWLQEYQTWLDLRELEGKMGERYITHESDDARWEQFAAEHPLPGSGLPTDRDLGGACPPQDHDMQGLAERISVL
As to conditions: at 1 µM.

Experiment [11] deals with T3, Serine/threonine-protein kinase D2 (Homo sapiens). As to conditions: at 10 µM.
Experiment [12] deals with T4, Protein kinase C zeta type (Homo sapiens) (UniProt Q05513).
T4 sequence (whole entry): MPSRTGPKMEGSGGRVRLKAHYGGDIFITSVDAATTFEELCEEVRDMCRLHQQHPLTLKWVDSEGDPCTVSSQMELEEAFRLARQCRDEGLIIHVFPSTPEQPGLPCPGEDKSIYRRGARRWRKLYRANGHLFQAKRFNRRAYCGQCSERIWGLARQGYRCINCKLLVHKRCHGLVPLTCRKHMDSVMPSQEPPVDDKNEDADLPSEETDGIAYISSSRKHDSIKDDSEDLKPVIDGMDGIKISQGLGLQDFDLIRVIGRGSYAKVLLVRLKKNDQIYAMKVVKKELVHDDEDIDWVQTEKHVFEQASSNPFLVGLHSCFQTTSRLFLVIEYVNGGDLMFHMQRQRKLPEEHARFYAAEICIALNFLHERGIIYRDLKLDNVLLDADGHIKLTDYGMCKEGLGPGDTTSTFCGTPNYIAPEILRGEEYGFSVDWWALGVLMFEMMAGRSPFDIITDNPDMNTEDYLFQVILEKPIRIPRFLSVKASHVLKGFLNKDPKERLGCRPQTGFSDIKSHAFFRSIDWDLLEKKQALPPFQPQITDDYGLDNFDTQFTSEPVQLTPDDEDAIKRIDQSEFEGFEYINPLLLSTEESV
As to conditions: at 10 µM.

Experiment [13] addresses Protein kinase C theta type (Homo sapiens) (UniProt Q04759). As to conditions: at 1 µM.
Experiment [14] shares this target. As to conditions: at 10 µM.
In experiment [15] the target is Tyrosine-protein kinase HCK (Homo sapiens) (UniProt P08631). As to conditions: at 1 µM. This is another data set of the same source.
Tyrosine-protein kinase HCK (Homo sapiens), sequence (P08631 2-526 limits assumed): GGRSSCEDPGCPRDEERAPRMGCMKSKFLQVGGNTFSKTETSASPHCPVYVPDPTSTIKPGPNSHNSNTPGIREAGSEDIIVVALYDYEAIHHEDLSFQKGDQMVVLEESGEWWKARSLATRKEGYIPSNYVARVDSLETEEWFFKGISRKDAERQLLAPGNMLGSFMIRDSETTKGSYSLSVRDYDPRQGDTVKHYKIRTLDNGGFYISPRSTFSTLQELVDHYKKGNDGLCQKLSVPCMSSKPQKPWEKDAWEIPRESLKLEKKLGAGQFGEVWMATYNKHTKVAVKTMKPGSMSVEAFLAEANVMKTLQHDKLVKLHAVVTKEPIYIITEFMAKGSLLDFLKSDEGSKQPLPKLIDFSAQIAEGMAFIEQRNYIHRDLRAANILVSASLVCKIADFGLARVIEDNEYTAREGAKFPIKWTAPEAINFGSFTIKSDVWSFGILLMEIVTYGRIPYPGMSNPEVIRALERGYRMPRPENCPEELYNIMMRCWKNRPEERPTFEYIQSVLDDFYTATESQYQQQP
Experiment [16] shares this target. Particulars: at 10 µM. This is another data set of the same source.
The target of experiment [17] is Insulin-like growth factor 1 receptor (Homo sapiens) (UniProt P08069). Particulars: at 1 µM.
Insulin-like growth factor 1 receptor (Homo sapiens), sequence (P08069 31-736 limits assumed): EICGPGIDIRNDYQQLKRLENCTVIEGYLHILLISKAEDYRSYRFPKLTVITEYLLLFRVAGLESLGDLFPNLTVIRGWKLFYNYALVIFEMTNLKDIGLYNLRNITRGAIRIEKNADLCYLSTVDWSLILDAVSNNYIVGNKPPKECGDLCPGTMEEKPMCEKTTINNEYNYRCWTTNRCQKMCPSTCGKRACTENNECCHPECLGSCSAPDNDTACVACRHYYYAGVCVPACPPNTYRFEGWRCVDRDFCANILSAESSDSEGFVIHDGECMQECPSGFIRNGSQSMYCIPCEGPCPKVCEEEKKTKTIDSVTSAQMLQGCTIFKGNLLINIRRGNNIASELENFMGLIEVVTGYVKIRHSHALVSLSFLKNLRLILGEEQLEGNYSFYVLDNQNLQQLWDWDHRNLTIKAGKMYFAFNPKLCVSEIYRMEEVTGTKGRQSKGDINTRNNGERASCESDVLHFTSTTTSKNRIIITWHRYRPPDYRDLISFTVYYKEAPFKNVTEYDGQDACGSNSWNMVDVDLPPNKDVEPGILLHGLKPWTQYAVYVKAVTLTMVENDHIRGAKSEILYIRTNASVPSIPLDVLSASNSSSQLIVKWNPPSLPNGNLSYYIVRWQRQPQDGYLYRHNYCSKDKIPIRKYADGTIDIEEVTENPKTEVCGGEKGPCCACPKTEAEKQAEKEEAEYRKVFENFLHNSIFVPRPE
Insulin-like growth factor 1 receptor (Homo sapiens), sequence (P08069 741-1367 limits assumed): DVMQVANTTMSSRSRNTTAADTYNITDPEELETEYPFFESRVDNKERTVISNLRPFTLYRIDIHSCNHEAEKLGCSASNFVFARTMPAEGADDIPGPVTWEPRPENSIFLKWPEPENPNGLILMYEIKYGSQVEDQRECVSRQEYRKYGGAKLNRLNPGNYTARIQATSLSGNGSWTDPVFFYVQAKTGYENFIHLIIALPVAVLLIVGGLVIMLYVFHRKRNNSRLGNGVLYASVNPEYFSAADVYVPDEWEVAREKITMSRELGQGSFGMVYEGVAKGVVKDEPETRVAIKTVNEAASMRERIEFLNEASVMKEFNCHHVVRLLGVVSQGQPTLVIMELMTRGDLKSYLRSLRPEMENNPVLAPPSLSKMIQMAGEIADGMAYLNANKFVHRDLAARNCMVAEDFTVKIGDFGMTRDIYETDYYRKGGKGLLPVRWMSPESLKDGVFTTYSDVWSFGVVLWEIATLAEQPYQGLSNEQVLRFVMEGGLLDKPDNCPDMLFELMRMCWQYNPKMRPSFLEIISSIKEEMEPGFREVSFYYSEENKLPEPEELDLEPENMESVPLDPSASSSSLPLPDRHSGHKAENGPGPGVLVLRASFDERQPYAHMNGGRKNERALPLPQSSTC
Experiment [18] concerns the target T5, Protein kinase C iota type (Homo sapiens) (UniProt P41743).
T5 sequence (whole entry): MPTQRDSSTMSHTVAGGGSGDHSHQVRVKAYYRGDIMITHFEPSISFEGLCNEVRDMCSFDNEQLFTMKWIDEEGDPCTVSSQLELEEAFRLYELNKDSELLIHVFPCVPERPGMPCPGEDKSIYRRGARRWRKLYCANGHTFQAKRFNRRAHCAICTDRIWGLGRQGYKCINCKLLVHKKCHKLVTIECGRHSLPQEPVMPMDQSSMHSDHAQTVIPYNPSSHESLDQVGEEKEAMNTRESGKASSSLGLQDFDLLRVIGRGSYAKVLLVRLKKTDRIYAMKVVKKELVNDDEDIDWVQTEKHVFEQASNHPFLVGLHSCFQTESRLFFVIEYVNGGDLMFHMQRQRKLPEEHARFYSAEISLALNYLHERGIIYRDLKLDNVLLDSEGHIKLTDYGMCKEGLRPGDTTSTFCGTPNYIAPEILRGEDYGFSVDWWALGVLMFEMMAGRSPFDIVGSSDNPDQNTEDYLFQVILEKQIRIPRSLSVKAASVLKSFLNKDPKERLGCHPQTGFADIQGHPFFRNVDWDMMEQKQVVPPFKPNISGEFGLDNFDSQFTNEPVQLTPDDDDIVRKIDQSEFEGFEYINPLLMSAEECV
As to conditions: at 1 µM.

The target in experiment [19] is T5, Protein kinase C iota type (Homo sapiens). As to conditions: at 10 µM.

Protein kinase C eta type (Homo sapiens), sequence (P24723 whole entry): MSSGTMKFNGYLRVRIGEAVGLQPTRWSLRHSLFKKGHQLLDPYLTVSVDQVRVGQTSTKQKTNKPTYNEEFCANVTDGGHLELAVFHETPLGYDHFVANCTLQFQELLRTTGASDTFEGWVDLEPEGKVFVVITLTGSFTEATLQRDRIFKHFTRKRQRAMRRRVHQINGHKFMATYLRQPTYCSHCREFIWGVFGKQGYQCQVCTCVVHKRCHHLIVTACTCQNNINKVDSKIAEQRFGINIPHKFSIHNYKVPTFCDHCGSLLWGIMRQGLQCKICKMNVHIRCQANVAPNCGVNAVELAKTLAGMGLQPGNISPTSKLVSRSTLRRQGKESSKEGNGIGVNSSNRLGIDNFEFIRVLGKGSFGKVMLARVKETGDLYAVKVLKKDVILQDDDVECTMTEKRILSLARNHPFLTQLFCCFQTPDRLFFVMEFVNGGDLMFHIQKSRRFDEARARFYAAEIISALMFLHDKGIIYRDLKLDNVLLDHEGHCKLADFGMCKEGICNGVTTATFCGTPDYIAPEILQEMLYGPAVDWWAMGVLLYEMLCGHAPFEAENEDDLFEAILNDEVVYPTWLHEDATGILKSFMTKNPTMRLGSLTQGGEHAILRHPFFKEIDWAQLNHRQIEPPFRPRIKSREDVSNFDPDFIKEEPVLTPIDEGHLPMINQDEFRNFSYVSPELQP
Protein kinase C theta type (Homo sapiens), sequence (Q04759 whole entry, looked up): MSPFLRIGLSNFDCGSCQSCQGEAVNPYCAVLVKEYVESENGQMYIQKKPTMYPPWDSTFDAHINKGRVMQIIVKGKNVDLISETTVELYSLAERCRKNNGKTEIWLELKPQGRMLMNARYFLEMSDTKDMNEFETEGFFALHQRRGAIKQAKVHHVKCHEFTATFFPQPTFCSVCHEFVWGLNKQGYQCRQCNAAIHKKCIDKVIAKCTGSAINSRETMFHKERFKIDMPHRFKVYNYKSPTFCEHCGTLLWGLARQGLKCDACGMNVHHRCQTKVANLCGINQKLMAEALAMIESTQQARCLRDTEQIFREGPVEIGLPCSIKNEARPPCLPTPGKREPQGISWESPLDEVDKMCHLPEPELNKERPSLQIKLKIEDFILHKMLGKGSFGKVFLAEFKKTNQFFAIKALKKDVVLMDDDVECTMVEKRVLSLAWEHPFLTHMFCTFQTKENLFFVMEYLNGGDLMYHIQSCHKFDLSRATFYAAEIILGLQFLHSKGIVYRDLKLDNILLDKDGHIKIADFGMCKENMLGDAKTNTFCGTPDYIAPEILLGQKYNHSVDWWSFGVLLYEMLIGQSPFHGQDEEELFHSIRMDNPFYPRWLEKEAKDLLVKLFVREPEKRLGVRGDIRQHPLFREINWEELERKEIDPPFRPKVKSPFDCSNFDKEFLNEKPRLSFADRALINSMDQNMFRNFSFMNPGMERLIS

Consider `NC(=O)c1ccc(-c2nc(-c3ccc4c(c3)OCCO4)c(-c3ccccn3)[nH]2)cc1`, for which the residual activity (commonly the signal under treatment as a percentage of the control signal) was found to be 95% in [1]; 82% in experiment [2]; 68% in experiment [3]; 66% in experiment [4]; 137% in experiment [5]; 94% in experiment [6]. Also, the residual activity is 88% in experiment [7]; 87% in experiment [8]; 62% in experiment [9]; 98% in experiment [10]; 87% in [11].

As to `O=S(=O)(NCCNC/C=C/c1ccc(Br)cc1)c1cccc2cnccc12`, the residual activity in experiment [1] is 7%; in [2], 0%; in experiment [4] it was 72%; in [12], 78%; in experiment [6], 66%; in experiment [7] it was 15%. In addition, the residual activity came out at 61% in experiment [13], 17% in experiment [14] and 20% in experiment [9].

Consider `NCCNc1ncc(C(N)=O)c(Nc2cccc(C(F)(F)F)c2)n1`, for which the residual activity in experiment [1] is 44%; in experiment [2] it was 7%; in experiment [3] it was 78%; in experiment [4] it was 22%; in experiment [15] it was 64%; in [16], 14%. The residual activity in experiment [17] came to 127%; in experiment [12] it was 112%; in [8], 35%; in [9] it was 8%.

Take `COc1cc2nccc(Oc3ccc(NC(=O)Nc4cc(C)on4)c(Cl)c3)c2cc1OC`: the residual activity in experiment [3] worked out at 7%; in experiment [4] it was 2%; in experiment [15], 5%; in experiment [16] it was 6%; in experiment [17], 135%; in experiment [6] it was 96%. Moreover, the residual activity turned out to be 79% in experiment [7], 100% in experiment [13] and 98% in experiment [14].

In the case of `Nc1nccc(-c2c(-c3ccc(F)cc3)ncn2C2CCNCC2)n1`, the residual activity in experiment [1] was found to be 54%; in experiment [2] it was 36%; in [4] it was 53%; in [16] it was 43%; in [5], 120%; in experiment [6] it was 114%. The residual activity in experiment [7] amounted to 70%; in [8] it was 46%; in [9] it was 3%; in [11], 49%.

Regarding `O=C(c1ccccc1)c1ccc(N2CCOCC2)cc1O`, the residual activity was 98% in experiment [1]; 77% in experiment [2]; 83% in [3]; 75% in [4]; 93% in experiment [16]; 76% in experiment [17]. Further, the residual activity in experiment [5] is 81%; in experiment [6], 116%; in experiment [7], 83%; in [18], 78% (inactive); in experiment [19] it was 73%; in experiment [8], 95%. Besides, the values for the residual activity in [10] and in experiment [11] were 96% and 100%, respectively.

For the compound `O=C1Cc2c([nH]c3ccc(Br)cc23)-c2ccccc2N1`, the residual activity was found to be 60% in experiment [1]; 44% in [2]; 28% in [4]; 141% in [5]; 92% in experiment [12]; 72% in experiment [6]. The residual activity came out at 94% in experiment [7]; 49% in experiment [13]; 31% in experiment [14]; 99% in experiment [8]; 80% in [9].

For the compound `COc1ccc(CNC(=O)Nc2ncc([N+](=O)[O-])s2)cc1`, the residual activity in experiment [3] is 13%; in experiment [4], 12%; in [15], 52%; in experiment [16], 54%; in experiment [5], 123%; in experiment [12] it was 105%. Besides, the residual activity in experiment [18] was 110% (inactive); in [19], 110%.

`O=C1Cc2c([nH]c3ccc([N+](=O)[O-])cc23)-c2ccccc2N1`: the residual activity in experiment [3] was found to be 41%; in [4], 28%; in experiment [15] it was 81%; in experiment [16] it was 81%; in experiment [5], 123%.

For `Nc1nc(Nc2ccc(S(N)(=O)=O)cc2)nn1C(=O)c1c(F)cccc1F`, the residual activity was found to be 71% in [3]; 25% in experiment [4]; 75% in experiment [15]; 21% in experiment [16]; 105% in experiment [5]; 64% in experiment [7]. The residual activity in [13] is 30%; in experiment [14], 20%; in experiment [18], 109% (inactive); in experiment [19], 100%; in experiment [8], 75%; in experiment [9] it was 19%. The figures for the residual activity in experiment [10] and in experiment [11] were 113% and 78%, respectively.
